Source: PubChem (National Center for Advancing Translational Sciences (NCATS))
TDP1 cell noCPT: qHTS for Inhibitors of human tyrosyl-DNA phosphodiesterase 1 (TDP1): qHTS in cells in absence of CPT; DT40 Tdp1-/- hTDP1 cells, no CPT, ATP luminescence, 48 h; Potency, µM (series often up to 46.2 µM), hits mostly inhibitors; 420,000 compounds, 15% hits; AID 686978, 2013; also: nearly all actives have a fitted effect of over 55% in size
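Camptothecin absent (DMSO only). Human TDP1-complemented DT40 knockout cells, 400 cells/well, 37 °C for minimum 48 hr; ATP measured via CellTiter-Glo, 30 min dark incubation, luminescence.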
IL1B secr inh: qHTS for Inhibitors of Inflammasome Signaling: IL-1-beta AlphaLISA Primary Screen; THP-1 LPS/ATP IL-1B secretion, AlphaLISA, 16 h; active compounds read low; activity change, % at 57.5 µM; AID 743279, 2014; 360,000 compounds, 4.7% hits; in the data active = activity change below about -50%; inconclusive = mostly about -30% to -49%
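Secreted IL-1B measured by AlphaLISA bead assay after 16 h compound exposure of THP-1 cells; compounds (final up to 57.5 uM) added 1 h before LPS (250 ng/mL) and ATP (1.25 mM) stimulation; lower signal means less secretion.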
HT1080NT lethal: qHTS for induction of synthetic lethality in tumor cells producing 2HG: qHTS for the HT-1080-NT fibrosarcoma cell line | 360,000 compounds, 1.6% hits | AID 686970, 2013 | HT-1080-NT fibrosarcoma viability, CellTiter-Glo ATP luminescence, 48 h | Potency, µM (highest dose often 46.1 µM), usual class: cytotoxic;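 also: NT is the 2HG producing partner of a matched IDH1 knockdown line; nearly all actives have a fitted effect of over 55% in size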
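750 cells/well, RPMI + 5% FBS; 2 h settle, compound pin-transfer, 48 h at 37 degrees C. CellTiter-Glo 10 min RT, luminescence. Normalized to DMSO and media-only wells.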
HT1080 IDH1KD tx: qHTS for induction of synthetic lethality in tumor cells producing 2HG: qHTS for the HT-1080-IDH1KD cell line; 360,000 compounds, 2% hits; Potency, µM (highest dose often 46.1 µM), usual class: cytotoxic; HT-1080 IDH1 knockdown viability, ATP luminescence, 48 h
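% activity derives from luminescence (CellTiter-Glo), normalised to DMSO and no-cell wells. HT-1080-IDH1KD cells, 750/well, had 48 h compound exposure at 37 °C.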
DT40 TDP1 CPT: qHTS for Inhibitors of human tyrosyl-DNA phosphodiesterase 1 (TDP1): qHTS in cells in presence of CPT; Potency, µM (doses to about 46.2 µM), usual class: inhibitors; 420,000 compounds, 12% hits; chicken DT40 Tdp1-/-;hTDP1 cells + 20 nM CPT, ATP luminescence, 48 h; also: nearly all actives have a fitted effect of over 55% in size
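Chicken DT40 Tdp1-/- cells complemented with human TDP1, 400 cells/well, exposed to compounds plus 20 nM camptothecin for at least 48 h at 37 C; viability read as ATP content by CellTiter-Glo luminescence.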
Hits are given with their value; 0 = inactive; ? = inconclusive; - = no result shown; ! = not confirmed by another sample. Rows were chosen to be rich in hits. Some 19% of all compounds tested hit in one or more screens of this group. Unless noted, calls follow the shape of the dose curve; as a rule, active = well fitted curve in the direction sought with a large enough effect; inconclusive = small, poorly fitted or top-dose-only effect, or another doubt; inactive = no such curve, though single readings can be large; an effect the other way counts as inactive or inconclusive.

SMILES	TDP1 cell noCPT	IL1B secr inh	HT1080NT lethal	HT1080 IDH1KD tx	DT40 TDP1 CPT
CSCCC(NC(=O)c1ccc(C(C)(C)C)cc1)C(=O)O (configuration not stated)	0	0	0	0	0
O=C(O)C1Cc2[nH]cnc2C(c2ccc(F)cc2)N1 (configuration not stated)	0	0	0	0	0
O=C(CSc1ccc2nnc(-c3cccc(F)c3)n2n1)N1CCCc2ccccc21	18µM	0	0	0	?
CCCCCn1c(=O)[nH]c2cc(C(=O)N3CCN(c4cccc(C(F)(F)F)c4)CC3)ccc2c1=O	7.3µM	-	-	-	10µM
c1ccc(-c2cn(CC3CCCCC3)nn2)cc1	13µM!	0	0	0	?
COc1ccc(OC)c(S(=O)(=O)NC(=O)C2(C)CCN2C(=O)Cc2ccc(Cl)cc2Cl)c1 (configuration not stated)	0	0	0	0	0
Cc1ccc2c(Cl)cc(Cl)c(OCC(=O)Nc3cccc(S(=O)(=O)N(C)C)c3)c2n1	21µM	0	0	0	?
COc1ccc(S(=O)(=O)N2CCOCC2)cc1NC(=O)CN1C(=O)NC2(CCC(C)CC2)C1=O (configuration not stated)	0	0	0	0	0
Cn1ncc(Cl)c1C(=O)Nc1ccncc1	0	?	0	0	0
Cc1nn2c(N3CCN(CCO)CC3)c3c(nc2c1-c1ccccc1)CCCC3	?	-	18µM	?	?
O=C(Nc1ccc(N2CCN(C(=O)c3ccco3)CC2)cc1)c1ccccc1F	?	0	0	0	?
O=C(/C=C/c1ccco1)NCC1(c2ccccc2)CCCC1	?	0	0	0	12µM
NC(=S)NN=Cc1nccc2c(C(F)(F)F)cccc12	0.73µM	0	?	?	0.52µM
COc1ccc(NC2CCCN(C(=O)CN3C(=O)c4ccccc4C3=O)C2)cc1OC (configuration not stated)	0	0	0	0	?
CCCCn1c(N)c(N(CCOC)C(=O)c2ccc(F)c(S(=O)(=O)N3CCOCC3)c2)c(=O)[nH]c1=O	0	0	0	0	0
CC(O)CNc1nc(Cl)c(C#N)s1 (configuration not stated)	0	0	0	0	0
COc1ccc(C(=O)N(CCc2ccccc2)Cc2ccccc2)c(OC)n1	?	-64.2	0	0	?
CC1CCCC(NC(=S)NC(=O)c2ccco2)C1C (configuration not stated)	?	0	0	0	14.6µM
S=C(NCCC1=CCCCC1)Nc1ccc(Cl)cc1	20.6µM	0	0	0	23.1µM
Cc1ccc(C2CC(c3cccs3)=NN2C(=O)CSC2=NN3CCCC(=O)N=C3S2)cc1 (configuration not stated)	?	0	0	0	13µM
COC(=O)CSc1nsc(SCC(=O)OC)c1C#N	0	-99.6	0	?	0
CN(CCO)c1ncnc2c1sc1nc(N3CCOCC3)c3c(c12)CCC3	20.6µM	0	0	0	13µM
CCCN1CNc2c(c(=O)[nH]c(=S)n2CCc2cccs2)C1	0	-	0	0	0
CNC(=O)Nc1cccc(C(F)(F)F)c1	0	0	0	0	0
Cc1ccc(NC(=S)NCCN(C2CCCCC2)C2CCCC2)cc1	?	0	0	0	?
SMILES	TDP1 cell noCPT	IL1B secr inh	HT1080NT lethal	HT1080 IDH1KD tx	DT40 TDP1 CPT
O=C1COc2ccc(C(=O)/C=C/c3ccccc3)cc2N1	5.2µM	0	0	0	5.2µM
O=C(C[C@@H]1CC[C@H](NC(=O)c2ccc3c(c2)OCO3)[C@@H](CO)O1)NCc1ccc(F)cc1	12µM	0	0	0	?
CN(C(=O)c1ccc(-c2nn(C)c(=O)c3ccccc23)cc1)c1ccccc1	16µM	0	0	0	?
CCCNC(=O)N[C@H]1CC[C@@H](CCn2cc(-c3cccc(F)c3)nn2)O[C@@H]1CO	0	0	0	0	0
C=C1CCC[C@]2(C)C[C@H]3OC(=O)C(CNC(C)CC)[C@H]3CC12 (some centres not stated)	?	-96	?	?	?
CCCCCC(=O)N1C[C@@H](n2cc(COC(=O)c3ccccc3)nn2)[C@H](O)C[C@@H]1c1ccc(C)cc1	0	0	0	0	0
O=C(CCC1CCCN(C(=O)c2ccc3c(c2)OCO3)C1)N1CCN(c2ccccn2)CC1 (configuration not stated)	?	0	0	0	?
O=C1C(c2ccc(F)cc2)N(Cc2ccc3c(c2)OCO3)C(=O)CN1C1CCCCCC1 (configuration not stated)	15µM	0	0	0	?
Cn1c(=O)c2c(ncn2Cc2cccc(Cl)c2)n(C)c1=O	?	0	?	0	?
COc1ccc(S(=O)(=O)N2CCC(C(=O)N[C@@H](C)C(=O)NCc3ccco3)CC2)cc1	0	0	0	0	0
O=S(=O)(NCc1ccncc1)c1ccc(Br)s1	2.6µM	0	0	0	1.8µM
Cc1nc2sc(-c3ccccc3)cc2c(=O)n1N	?	0	0	0	?
O=C(CSc1nnc(SCc2ccc(Cl)cc2)s1)N/N=C/c1c[nH]c2ccccc12	?	0	?	18µM	?
Cc1ccc(NC(=O)CSc2ccc(-c3ccccn3)nn2)cc1F	12µM	0	0	0	16µM
CCOc1ccc(N(CC(=O)Nc2cccc(Cl)c2)S(=O)(=O)c2c(C)noc2C)cc1	12µM	0	?	?	13µM
Cc1ccc2nc(SCC(=O)Nc3ccc4c(c3)OCO4)nc(=O)n2c1	0	0	0	0	0
O=C(c1cccs1)N1CCN(c2nc3c(F)cc(F)cc3s2)CC1	?	?	0	0	?
COc1cc(OC)c(C(=O)/C=C/c2ccccc2)c(O)c1O	?	-100.2	0	0	?
CSc1sc(-c2ccnc(SCCS(C)(=O)=O)n2)c(-c2ccccc2)c1C#N	18µM	0	0	0	?
O=C(NC(=O)N1CCN(C(c2ccccc2)c2ccccc2)CC1)c1ccccc1	?	?	0	0	?
O=C(NC1CCCCCC1)C1CCN(C(=O)N2CCOc3ccc(Cl)cc32)CC1	?	-	-	-	25.9µM
COc1cccc2c1OC[C@@H](CO)[C@H]2N(C)C(=O)Nc1ccccc1	0	0	0	0	0
Cc1nonc1CN(C)C(=O)CC1C(=O)NCCN1Cc1ccccc1C(F)(F)F (configuration not stated)	0	0	0	0	0
CSc1ccc(CN2CCc3c([nH]c4ccccc34)C2)cc1	?	-73.4	0	0	0
